# Assay results taken from the supplement of paper PMC8728848.
# Shown is part of a subset that was picked to be rich in the strongest signals.
# Key:
# Assay in all cases: glycan array binding signal (z-score within array); higher = stronger binding
# Details in all cases: glycan notation: IUPAC condensed, linker removed
# [1] = target: GlcNAc(b1-3)Gal(b1-4)GlcNAc(b1-2)Man(a1-3)[GlcNAc(b1-3)Gal(b1-4)GlcNAc(b1-2)Man(a1-6)]Man(b1-4)GlcNAc(b1-4)GlcNAc
# In short: (§1)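 Glycan array data were curated from 3228 arrays in the Consortium for Functional Glycomics database and kept only where the protein sequence was available. Glycan names were converted to IUPAC-condensed notation, and columns mapping to the same glycan were averaged. The binding signal is a within-array Z-score, averaged across arrays of the same protein sequence at different concentrations or buffers and across linkers. Negative Z-scores can be read as non-binding.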
# GlcNAc(b1-3)GalNAc = target: GlcNAc(b1-3)GalNAc
# In short: as §1
# [2] = target: Man(a1-3)[Man(a1-6)]Man(b1-4)GlcNAc(b1-4)[Fuc(a1-6)]GlcNAc
# In short: as §1
# [3] = target: Neu5Ac(a2-3)Gal(b1-3)GlcNAc(b1-2)Man(a1-3)[GlcNAc(b1-4)][Neu5Ac(a2-3)Gal(b1-3)GlcNAc(b1-2)Man(a1-6)]Man(b1-4)GlcNAc(b1-4)GlcNAc
# In short: as §1
# [4] = target: Neu5Ac(a2-3)Gal(b1-3)GlcNAc(b1-4)Gal(b1-4)Glc
# In short: as §1
# [5] = target: Neu5Ac(a2-3)Gal(b1-4)GlcNAc(b1-2)Man(a1-3)[Neu5Ac(a2-6)Gal(b1-4)GlcNAc(b1-2)Man(a1-6)]Man(b1-4)GlcNAc(b1-4)GlcNAc
# In short: as §1
# [6] = target: Neu5Ac(a2-3)Gal(b1-4)GlcNAc(b1-2)[Neu5Ac(a2-3)Gal(b1-4)GlcNAc(b1-6)]Man(a1-6)[Neu5Ac(a2-3)Gal(b1-4)GlcNAc(b1-2)Man(a1-3)][GlcNAc(b1-4)]Man(b1-4)GlcNAc(b1-4)GlcNAc
# In short: as §1
# [7] = target: Neu5Ac(a2-3)Gal(b1-4)GlcNAc(b1-3)Gal(b1-4)GlcNAc(b1-3)Gal(b1-4)GlcNAc
# In short: as §1
# [8] = target: Neu5Ac(a2-3)Gal(b1-4)[Fuc(a1-3)]GlcNAc(b1-2)Man
# In short: as §1
# [9] = target: Neu5Ac(a2-3)GalNAc(b1-4)GlcNAc
# In short: as §1
# Neu5Ac(a2-6)Gal = target: Neu5Ac(a2-6)Gal
# In short: as §1
# [10] = target: Neu5Ac(a2-6)Gal(b1-4)GlcNAc(b1-2)Man(a1-3)[GlcNAc(b1-4)][Neu5Ac(a2-6)Gal(b1-4)GlcNAc(b1-2)Man(a1-6)]Man(b1-4)GlcNAc(b1-4)GlcNAc
# In short: as §1
# [11] = target: Neu5Ac9Ac(a2-6)Gal(b1-4)GlcNAc
# In short: as §1
# [12] = target: Neu5Gc(a2-3)Gal(b1-4)GlcNAc
# In short: as §1
# Neu5Gc(a2-6)GalNAc = target: Neu5Gc(a2-6)GalNAc
# In short: as §1
# [13] = target: Neu5Gc(a2-8)Neu5Gc(a2-6)Gal(b1-4)GlcNAc
# In short: as §1
# [14] = target: Neu5Gc(b2-6)Gal(b1-4)GlcNAc
# In short: as §1
binder,measurement,setting,value
"AntigenI/IIC123 (Streptococcus mutans), C9E3B4 (protein) MASMTGGQQMGRIHFHYFKLAVQPQVNKEIRNNNDINIDRTLVAKQSVVKFQLKTADLPAGRDETTSFVLVDPLPSGYQFNPEATKAASPGFDVTYDNATNTVTFKATAATLATFNADLTKSVATIYPTVVGQVLNDGATYKNNFTLTVNDAYGIKSNVVRVTTPGKPNDPDNPNNNYIKPTKVNKNENGVVIDGKTVLAGSTNYYELTWDLDQYKNDRSSADTIQKGFYYVDDYPEEALELRQDLVKITDANGNEVTGVSVDNYTNLEAAPQEIRDVLSKAGIRPKGAFQIFRADNPREFYDTYVKTGIDLKIVSPMVVKKQMGQTGGSYENQAYQIDFGNGYASNIIINNVPKINPKKDVTLTLDPADTNNVDGQTIPLNTVFNYRLIGGIIPADHSEELFEYNFYDDYDQTGDHYTGQYKVFAKVDITFKDGSIIKSGAELTQYTTAEVDTAKGAITIKFKEAFLRSVSIDSAFQAESYIQMKRIAVGTFENTYINTVNGVTYSSLEHHHHHH",glycan array binding signal (z-score),[1],0.67
same,glycan array binding signal (z-score),GlcNAc(b1-3)GalNAc,-0.207
same,glycan array binding signal (z-score),[2],-0.768
same,glycan array binding signal (z-score),[3],0.141
same,glycan array binding signal (z-score),[4],-0.775
same,glycan array binding signal (z-score),[5],-0.814
same,glycan array binding signal (z-score),[6],-1.1
same,glycan array binding signal (z-score),[7],-0.469
same,glycan array binding signal (z-score),[8],-0.89
same,glycan array binding signal (z-score),[9],0.443
same,glycan array binding signal (z-score),Neu5Ac(a2-6)Gal,4.55
same,glycan array binding signal (z-score),[10],-0.868
same,glycan array binding signal (z-score),[11],-1.27
same,glycan array binding signal (z-score),[12],-1.14
same,glycan array binding signal (z-score),Neu5Gc(a2-6)GalNAc,-0.987
same,glycan array binding signal (z-score),[13],-0.326
same,glycan array binding signal (z-score),[14],-0.257
